Sequences and labels used below:
T1: UNK ZnF1-3 (human, UniProt Q9C0B0 31-174)
T1 sequence: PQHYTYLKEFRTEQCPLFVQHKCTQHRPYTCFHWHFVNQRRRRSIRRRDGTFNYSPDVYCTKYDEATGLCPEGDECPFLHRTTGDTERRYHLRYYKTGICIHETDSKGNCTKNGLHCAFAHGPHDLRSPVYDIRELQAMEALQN

B1: chr7:40134317:40134318:+_ENSG00000065883_ENST00000340829|hu_mus|FALSE|FALSE (ssRNA)
RNA: GGGAGUUCUACAGUCCGACGAUCGGAAGGGUCAUUGCUGUUUGUGAGGACUGUGAUAGGACCAUGGCUAUAUUCAAAUCUAUGGUCCUUGUCUCCACUAAACAACAUGGGACCAGCAUUGAGGUAAAUGUCUCCAUAUCCAGCCAACAGAGGAUUGAGCAUCA
B2: chr11:61557309:61557310:-_ENSG00000134825_ENST00000537328|hu_mus|FALSE|FALSE (ssRNA)
RNA: GGGAGUUCUACAGUCCGACGAUCGAUGCCAACCCAGAGCAGGAGGAAGAGGACUCCAAAGCCCAUGAAGAGUGAGGCCACCAAGGAGAUGAGGAGCUCUUUGUAAAUAUCGCGUGUGUACUUGGUAGAGGUGACCUCGUAAACCAACAGAGGAUUGAGCAUCA
B3: chr17:60744165:60744166:+_ENSG00000011028_ENST00000303375|hu_mus|FALSE|FALSE (ssRNA)
RNA: GGGAGUUCUACAGUCCGACGAUCGUUGAGGUACUUGAGGGGUGAGUUGUCUGACCACUGCCAGCCUCCACUGGUAUCCAGGUCAUUAAGGCCAAUCCAUAGCGUGGAGCUGUAGCCCGUGAGGAGCCCGUUGAUGUAGGUCUGCAACAGAGGAUUGAGCAUCA
B4: chr4:25749455:25749456:-_ENSG00000091490_ENST00000264868|hu_hu|hu_hu_hu_mus_False|48_68 (ssRNA)
RNA: GGGAGUUCUACAGUCCGACGAUCGCACUAUGACCUCUAGAAAAAUCCACAGGGGGAAAAAAUGUAAACCAAUUUACAAUGUUAUCGCCCUCCCUGCGUGUGGAGUGUUUGUCUCAAGGCUCCUUCUAGCUGCUGGAUUUGGGACAACAGAGGAUUGAGCAUCA
B5: chr17:25064881:25064882:-_ENSMUSG00000024163_ENSMUST00000117509|mus_mus|FALSE|FALSE (ssRNA)
RNA: GGGAGUUCUACAGUCCGACGAUCAUAAUGUUCUACCUGGAUCUGGAGUUCUUUCUUCUCUUGUUCCAAGGCAUCUUCAAAUUCGAUGAAUUUCUCCUCGGCCUGUUUGCGCAGCGCCUUCUCGCGCUCGUAUUGCGUGAGCAGCAACAGAGGAUUGAGCAUCA
B6: chr3:51263940:51263941:+_ENSMUSG00000063273_ENSMUST00000029303|mus_hu|FALSE|FALSE (ssRNA)
RNA: GGGAGUUCUACAGUCCGACGAUCGUAAAAUGGAUGCUGUCGAAGUACAUCUUCUAGUUUUAAUAAGUCCACAUAUGAUCUAAGGGUAAUCUUCCUCAUACAGUAUGUAUGAAAGUCAAACUGGUCAUCAGUGAUUUCUAUAAACAACAGAGGAUUGAGCAUCA

Over roughly 24,000 sequences, “enrichment r” has its median near 0.99; the highest 2% begin near 3.7. For the sample, the highest values were picked, then their nearest neighbours and some sequences at random.

In the test the target is T1, UNK ZnF1-3. Put plainly: nsRBNS (natural sequence RNA bind-n-seq); RBNS binding buffer (assumed for nsRBNS): 25 mM Tris pH 7.5, 150 mM KCl, 3 mM MgCl2, 0.01% Triton X-100, 500 ug/ml BSA, 20 U/ml SUPERase-In, 4 C; UNK is unkempt and MSI1 is Musashi-1; names of the RNAs are library labels; protein concentration not given here; high values mean tight binding.
Regarding B1, the binding signal was 0.887 enrichment R.

On to B2, for which the binding signal is 2.5 enrichment R. In the case of B3, the binding signal was found to be 1.03 enrichment R.

For the molecule B4, the binding signal was 1.03 enrichment R. B5 yielded a binding signal of 0.355 enrichment R.

B6 had a binding signal of 0.873 enrichment R.

(Values after publication PMC12136788.)
